# Compounds with a hit are over-represented: about 3.9% of the library has one in this group of screens.
# SKKanGAS inh – S. pyogenes SKKanGAS growth inhibitors in kanamycin, primary screen, streptokinase expression inhibitor project, SKKanGAS strain, BacTiter-Glo luminescence | 6 h | inhibition, % at 7.5 µM | 300,000 tested, 1.3% active;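 active = mean replicate score, as percent of positive control median, at least 50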;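 note: strain carries kanamycin resistance gene driven by streptokinase promoter and grows in 40 µg/ml kanamycin; loss of luminescence reflects streptokinase promoter inhibition or plain growth inhibition; 0% = median of DMSO wells and 100% = positive control at its reference dose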
# TPT1 inhibitor – Candida albicans TPT1 enzyme inhibitors, primary screen, biochemical, fluorescence polarization | tRNA 2'-phosphotransferase TPT1 (Candida albicans SC5314) | recombinant caTPT1, FP RNA substrate dephosphorylation | inhibition, % at 5 µM | 300,000 tested, 0.81% active;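 active = inhibition above the mean of all tested compounds plus 3 SD, set per screening campaign, cut at about 24% in these data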;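 note: plate controls were DMSO alone for no effect and ferristatin control at 100 nM for full effect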
# Rtt109 HAT inh – inhibitors of C. albicans Rtt109/Vps75 HAT, primary screen, biochemical, ThioGlo CoA-SH fluorescence, plate reader; Histone acetyltransferase RTT109 (Candida albicans (strain SC5314 / ATCC MYA-2876)), …; purified Rtt109/Vps75, 4 h; inhibition, % at 34.9 µM; 330,000 tested, 0.16% active; AID 540336, 2011;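 active = inhibition of at least 50% in every replicate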
# Target sequence (Q5AAJ8 whole entry, looked up): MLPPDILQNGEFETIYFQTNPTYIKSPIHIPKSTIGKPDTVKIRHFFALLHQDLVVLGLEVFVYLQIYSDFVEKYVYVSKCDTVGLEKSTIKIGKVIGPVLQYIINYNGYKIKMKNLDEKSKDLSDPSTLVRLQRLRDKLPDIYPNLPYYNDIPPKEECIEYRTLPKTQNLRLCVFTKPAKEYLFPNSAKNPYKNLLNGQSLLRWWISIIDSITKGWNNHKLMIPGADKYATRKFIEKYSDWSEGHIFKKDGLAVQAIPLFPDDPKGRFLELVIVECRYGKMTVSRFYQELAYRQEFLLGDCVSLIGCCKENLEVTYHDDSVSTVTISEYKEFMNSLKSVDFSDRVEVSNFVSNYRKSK
# WT yeast gro inh – growth inhibition of WT strain, primary screen, mitochondrial fusion inhibitor project, WT and mutant strains, chemical genetic; mitochondrial fusion phenotypic screen; inhibition, % at 10 µM; 190,000 tested, 2.1% active; AID 1362, 2008; in the data active = inhibition above about 58%; tested in S. cerevisiae
# PHOSPHO1 inh – PubChem AID 1565; recombinant PHOSPHO1, absorbance phosphatase assay; inhibition, % at 13.3 µM; Phosphoethanolamine/phosphocholine phosphatase (Homo sapiens), Q8TCT1; 290,000 tested, 1.1% active; in the data active = inhibition above about 60%
# Target sequence (Q8TCT1 whole entry, looked up): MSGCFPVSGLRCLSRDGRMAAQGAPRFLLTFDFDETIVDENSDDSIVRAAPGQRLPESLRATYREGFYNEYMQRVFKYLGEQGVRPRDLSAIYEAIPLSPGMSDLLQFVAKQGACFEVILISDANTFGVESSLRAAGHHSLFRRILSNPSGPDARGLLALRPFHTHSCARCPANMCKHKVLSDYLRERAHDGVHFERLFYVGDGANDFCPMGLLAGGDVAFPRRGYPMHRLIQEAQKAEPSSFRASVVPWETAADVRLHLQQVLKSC
# Platelet DG rel – inhibitors of platelet dense granule secretion, primary screen, cell-based, MLPCN, human platelets; human platelet-rich plasma, SFLLRN dense granule ATP release, luminescence; inhibition, %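 (compounds screened at 7.5 µM in platelet-rich plasma)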; 300,000 tested, 0.22% active;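 active = mean replicate score, as percent of positive control, at or above 50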
# Starred values were filed as active, the others as inactive; . = not tested or not shown.
SMILES,SKKanGAS inh,TPT1 inhibitor,Rtt109 HAT inh,WT yeast gro inh,PHOSPHO1 inh,Platelet DG rel
CN(C(=S)Nc1ccc(Oc2ccccc2)cc1)C1CCCCC1,-4.5,-0.3,7.9,67.5*,-6.6,5.3
Oc1c(Br)cc(Br)cc1/C=N/NC(=S)N[C@H]1CC2C=CC1C2 (some centres undefined),119.8*,14.2,8.2,.,2.8,-7.7
O=c1[nH]c2ccccc2nc1C(Nc1ccccc1)c1ccccc1 (centres undefined),0.9,-2.0,-34.3,.,25.4,9.6
CCCNC(=O)CN1C(=O)c2ccccc2Sc2ncccc21,1.5,-0.6,-3.7,.,-11.3,-2.4
O=C(NC(=S)N1CCCCC1)C12CC3CC(CC(C3)C1)C2,-9.4,1.8,-1.5,.,83.7*,-8.2
CC(C)Sc1cc(N2CCCC2)nc(-c2ccccc2Cl)n1,-10.8,1.1,-2.6,14.0,7.1,-1.2
Cc1ccc(S(=O)(=O)N2c3ccccc3OCC2C(C)(C)C)cc1 (centres undefined),58.4*,-1.9,-1.4,50.9,-10.4,7.4
CC(=O)CCc1c(C)[nH]c2ccc(NC(C)=O)cc2c1=O,4.1,1.2,5.0,11.7,6.2,-3.2
CCn1cc(/C=C(\NC(=O)c2ccccc2F)C(=O)NCCN2CCOCC2)c2ccccc21,2.4,4.2,3.4,.,64.9*,-3.4
CCOC(=O)C1(Cc2ccc(Cl)cc2)CCN(Cc2cnc(N)nc2)CC1,11.4,-5.1,1.8,-0.5,13.5,-2.4
Cc1cc(NCCCN2CCOCC2)n2nc(C)c(-c3ccccc3)c2n1,1.7,-1.0,-1.3,8.4,-3.5,-6.1
Cc1nc(NC(=O)c2ccccc2)sc1Cc1ccc2c(c1)OCO2,11.1,-2.0,3.0,40.9,-2.0,1.5
CCOC(=O)[C@@H]1[C@H]2COc3ccc(Br)cc3[C@@H]2N2C(=O)N(c3ccc(C)cc3)C(=O)[C@@]12C,.,.,-1.3,.,.,.
O=C(O)c1ccc(/C=N\Nc2ccccn2)cc1,21.1,-3.6,17.8,.,.,52.8*
COc1ccc(-n2nnnc2Sc2ccc(S(=O)(=O)N3CCOCC3)cn2)cc1,-1.3,2.3,4.9,.,85.4*,-5.1
COc1ccc(C)cc1NC(=O)CSc1nc(=O)n(CCCN2CCOCC2)c2c1CCCC2,-9.8,-1.1,0.6,.,.,31.6
Cc1cccc(NC(=S)N(CCCN2CCCC2)Cc2cccn2Cc2ccc(Cl)cc2)c1,-1.9,-0.9,-19.9,77.6*,-35.2,-0.2
Cc1ccccc1CNC(=O)CN(c1ccccc1Cl)S(C)(=O)=O,-15.4,-2.6,-10.2,.,2.6,2.4
COc1cccc2c1C1COC3C4CC(C(=O)O)C(C(C2)N13)N4C (centres undefined),.,.,1.5,.,.,.
O=C(Nc1nccs1)c1ccc(-c2ccc(F)c(Cl)c2)o1,75.3*,-5.9,-5.1,.,41.8,-10.6
CCOc1cc(CNc2ccc(N3CCCCC3)cc2)cc(Br)c1OCC(=O)NC(C)(C)C,0.0,5.3,-5.7,65.4*,-5.1,-20.4
Cc1c(C(=O)Nc2nonc2-c2ccc(F)cc2)oc2ccc(F)cc12,57.1*,2.3,14.9,.,2.8,-1.9
CCOC(=O)N1CCN(c2c(F)cc3[nH]c(=S)[nH]c3c2Br)CC1,7.5,-2.1,-1.4,7.1,71.4*,0.2
Cc1ccc(C)c(-n2[nH]c3c4c(ccc3c2=O)C(=O)c2ccccc2C4=O)c1,28.7,-0.5,-8.8,67.1*,-22.0,3.6
Cc1cc(NCCC(C)C)n2nc(C)c(-c3ccccc3)c2n1,-4.4,1.2,2.0,71.7*,16.8,-2.4
SMILES,SKKanGAS inh,TPT1 inhibitor,Rtt109 HAT inh,WT yeast gro inh,PHOSPHO1 inh,Platelet DG rel
Cc1ccc(Cl)cc1Nc1nc(-c2sc(NC(=O)c3ccco3)nc2C)cs1,34.8,1.9,4.1,28.4,41.6,9.0
COc1ccccc1NC(=S)NCc1cccnc1,-1.0,-4.3,-8.1,-7.4,-3.9,-2.0
CSCC[C@H](NC(=O)OC(C)(C)C)C(=O)N1CCC(C(=O)NCC(=O)Nc2ccc(C)cc2)CC1,-1.3,1.7,0.7,.,.,3.0
COc1ccc(NC(=O)C(=O)NCC2CCCN2S(=O)(=O)c2cccs2)cc1 (centres undefined),-3.0,-0.8,5.3,.,.,-31.8
CN=c1scc(-c2ccccc2Br)n1/N=C/c1ccc[nH]1,6.0,17.7,.,72.6*,40.0,0.0
O=C(N/N=C/c1ccccc1O)c1cccc2ccccc12,105.5*,.,-1.3,.,39.5,-4.2
CCCc1nc2oc3c(Cl)ncnc3c2c2c1CCCC2,53.2*,1.5,1.0,.,-14.7,-4.1
CCOc1ccc(NCc2nnc(SCc3ccc(Cl)cc3)n2-c2ccccc2)cc1,-5.8,-3.9,3.4,60.3*,-14.8,-1.0
COC(=O)c1ccc(NC(=O)CCn2c(=O)oc3ccccc32)cc1,-7.1,0.3,1.3,1.8,6.2,0.5
CCOC(=O)c1c(C)[nH]c(C(=O)N2CCc3cc(OC)c(OC)cc3C2)c1C,-2.2,0.2,27.7,.,.,33.6
CCOC(=O)c1c(C)n(C)c2cc(Br)c(OC)cc12,-12.8,-8.9,-16.3,17.9,-9.1,0.7
Cc1cccc(-n2nnnc2SCC(=O)c2cc(C)n(CC3CCCO3)c2C)c1 (centres undefined),6.1,3.8,4.7,23.4,93.2*,0.6
O=C(CSc1nnc(-c2ccco2)c(-c2ccco2)n1)Nc1ccccc1,-3.7,-1.7,13.9,54.3,63.8*,-3.4
CC(Sc1nc2ccc(Br)cc2[nH]1)C(=O)O (centres undefined),-0.6,-2.3,-2.1,2.5,23.3,7.1
CC(=O)NC(=S)Nc1ccc(NC(=S)NC(=O)/C=C/c2ccco2)cc1,83.2*,-1.6,2.1,.,17.7,9.1
COc1cnc(-c2ccccn2)nc1Oc1cccc(C(F)(F)F)c1,37.6,4.9,-16.9,.,43.7,2.0
COc1cccc2[nH]c3c(N4CCCCC4)ncnc3c12,2.7,-5.0,0.8,6.4,14.8,-1.6
N#CCOC(=O)[C@H](Cc1c[nH]c2ccccc12)NS(=O)(=O)c1ccc(Cl)cc1,-0.9,0.4,-5.5,.,31.3,-1.0
Oc1ccccc1N1CCN(c2ncnc3scc(-c4ccc(F)cc4)c23)CC1,25.9,-3.1,7.4,.,2.1,-1.1
S=c1[nH]nc(C2CC2)n1Cc1ccco1,-10.1,-3.5,-7.8,0.9,80.9*,-2.0
CC1(C)CC(=O)C(Sc2nnc(-c3ccc(O)cc3)n2CC2CCCO2)C(=O)C1 (centres undefined),-0.5,-0.3,3.5,-0.1,85.4*,-4.1
Cc1ccc(C)c(C(=O)COC(=O)c2cc(Cl)nc3ccccc23)c1,53.6*,-1.3,-0.1,30.2,-15.9,-1.8
C=C1/C(=C\C=C2/CCC[C@]3(C)[C@@H]([C@H](C)CCCC(C)(C)O)CC[C@@H]23)C[C@@H](O)C[C@@H]1O,17.2,-3.0,.,94.5*,31.7,2.8
